Here are results for 92 molecules from PubChem BioAssay AID1851 (National Center for Advancing Translational Sciences (NCATS), 2009).

A word on the AC50: it is the concentration at which the activity in the assay is half-maximal.

About 5,700 (36%) of roughly 16,000 compounds were called active. Inconclusive results (about 24%) are left out. The list shows a part of the results. Values without a mark were called inactive. Calls follow the shape of the dose curve; as a rule, active = well fitted curve in the direction sought with a large enough effect; inconclusive = small, poorly fitted or top-dose-only effect, or effect the other way; inactive = no such curve, though single readings can be large or run the other way.
% is scaled to controls: 0 for no effect and ±100 for the full control effect.

Sequence of Cytochrome P450 1A2 (Homo sapiens) (P05177 whole entry, looked up): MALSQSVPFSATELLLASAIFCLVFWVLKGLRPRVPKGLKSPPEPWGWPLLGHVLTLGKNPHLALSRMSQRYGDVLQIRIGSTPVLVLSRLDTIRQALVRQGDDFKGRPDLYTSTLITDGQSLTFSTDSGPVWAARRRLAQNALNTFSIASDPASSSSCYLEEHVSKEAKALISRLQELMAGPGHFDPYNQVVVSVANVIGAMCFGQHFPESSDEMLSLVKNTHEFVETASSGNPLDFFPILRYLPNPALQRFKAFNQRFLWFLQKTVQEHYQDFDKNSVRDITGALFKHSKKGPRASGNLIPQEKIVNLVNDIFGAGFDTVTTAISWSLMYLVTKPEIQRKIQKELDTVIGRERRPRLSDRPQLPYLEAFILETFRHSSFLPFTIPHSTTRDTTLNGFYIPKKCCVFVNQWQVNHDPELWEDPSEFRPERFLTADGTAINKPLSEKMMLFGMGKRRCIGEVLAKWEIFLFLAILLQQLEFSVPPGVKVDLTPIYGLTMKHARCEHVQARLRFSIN

The assay has as its target Cytochrome P450 1A2 (Homo sapiens) (UniProt P05177). Kind of assay: Cytochrome panel assay with activity outcomes. The following applies: recombinant CYP, pro-luciferin dealkylation, luminescence, p450-cyp1a2; series mostly up to 57.1 µM; activity, negative = inhibition: at the top concentration.
Regarding `CCCCS(=O)(=O)NC1=NCN(Cc2ccco2)CN1`, the “activity, negative = inhibition” value was -29.7%.
As for `CCCC1C(=O)N(c2ccccc2)C1c1ccccc1` (configuration not stated), the AC50 was 12600 nM (active).
As to `O=C(NCC1CCCO1)c1onc(CSc2ccccc2F)c1C(=O)O` (configuration not stated), the “activity, negative = inhibition” value is 13.9%.
Turning to `N/C(=N\OC(=O)Cc1ccc(Cl)cc1)c1cccnc1`, the AC50 was 11200 nM (active).
As to `CCOC(=O)c1cc2c(C(F)(F)F)cc(-c3ccccc3)nc2o1`, the AC50 was 3550 nM (active).
With `CC1=CC=CN2CC(O)CN=C12` (configuration not stated), the “activity, negative = inhibition” value is 11.4%.
As for `CC(=O)N1CCC2(CC1)CCN(c1ccccn1)CC2`, the “activity, negative = inhibition” value was 1.45%.
Consider `O=c1cc(CSc2ccccc2)[nH]c(=S)[nH]1`, for which the “activity, negative = inhibition” value was -15.1%.
Take `O=C(Nc1ccc2ccccc2c1)c1onc2c1CCCC2`: the AC50 is 4470 nM (active).
Regarding `CCCCCCC1CC(C)(/C(C)=N/NC(N)=O)OC1=O` (configuration not stated), the “activity, negative = inhibition” value is -17.7%.
`C[C@H]1[C@H](C)OC(=O)C[C@H](O)C[C@H](O)C[C@H](O)CC[C@H](O)[C@H](O)CC(=O)C[C@H](O)[C@H](C(=O)O)[C@H](O)C[C@H](O[C@@H]2O[C@@H](C)[C@H](O)[C@@H](N)[C@@H]2O)C=CC=CC=CC=CCCC=CC=C[C@@](C)(O)[C@H]1O`: the “activity, negative = inhibition” value is 12.4% [at 11.4 µM].
Consider `CCN(CC)c1ccc(NC(=O)c2cccnc2)c(C)c1`, for which the “activity, negative = inhibition” value was -15.4%.
On to `COc1ccc(-c2cc(C(=O)Nc3cnn(Cc4ccccc4C)c3)no2)cc1OC`, for which the “activity, negative = inhibition” value is -15.7%.
Regarding `O=C(N/N=C/c1ccccn1)c1ccc(Br)o1`, the half-maximal activity concentration (AC50) was 6310 nM (active).
As to `CNCCCCCCCCSc1nc(C(C)C)ccc1C(=O)c1cccs1`, the AC50 is 31600 nM (active).
As for `NCCCCCc1nnc(SCc2ccc(Cl)cc2Cl)o1`, the AC50 was 11200 nM (active).
For the molecule `O=C(O)Cn1c(-c2ccccc2)nc2ccccc21`, the “activity, negative = inhibition” value is -14.9%.
In the case of `CN(C)c1oc(-c2ccccc2)nc1C#N`, the AC50 was 3160 nM (active).
Turning to `Cc1noc(C)c1-c1nccc(N2CCOCC2)n1`, the AC50 was 631 nM (active).
Take `O=C(O)C1CCCCC1C(=O)Nc1cc(Cl)ccc1Cl` (configuration not stated): the “activity, negative = inhibition” value is -17.2%.
In the case of `OCCNCCCOc1cccc(Cl)c1Cl`, the AC50 was 200 nM (active).
Consider `CCc1c(C)nc2ccc(Br)cc2c1Cl`, for which the AC50 is 316 nM (active).
Still for that read-out and setting: next, `c1ccc(NCCSc2nc3ccccc3s2)cc1`: 501 nM (active).
Turning to `COc1ncc2nc(-c3cn(C)c4ccccc34)c(=O)n(C)c2n1`, the AC50 is 1000 nM (active).
As for `Cc1ccc(S(=O)(=O)NCCSc2nnnn2C)cc1`, the “activity, negative = inhibition” value is -4.13%.
On to `C/C(CCN1CCCCc2nc(C)c(C)cc21)=N\OC[C@@H](O)[C@@H]1O[C@@H]2OC(C)(C)O[C@@H]2[C@H]1O`, for which the “activity, negative = inhibition” value is -3.55% [at 11.4 µM].
`CN(C)Cc1ccccc1-c1cncnc1NCc1cccs1`: the AC50 was 25100 nM (active).
`CO/N=C\[C@@H](OC)[C@H](C)/C=C\CC(=O)OC`: the activity, negative = inhibition was -3.46% [at 11.4 µM].
On to `O=C1CCCc2ccccc2N1Cc1cccc(Cl)c1`, for which the concentration at half-maximal activity (AC50) was 12600 nM (active).
On to `COCC(C)NCc1cccc(C)c1` (configuration not stated), for which the “activity, negative = inhibition” value was -15.4%.
Take `CNc1csc(C)c(C)c1=O`: the AC50 is 10000 nM (active).
With `C=CCSC1=Nc2sccc2C2=NC(=O)CN12`, the AC50 was 1780 nM (active).
Take `COCCn1c(=O)c(-c2cccs2)nc2cnc(Oc3ccccc3)nc21`: the AC50 was 2000 nM (active).
Take `CCn1c(SCC(=O)NC(=O)NCc2ccco2)nnc1-c1cccs1`: the “activity, negative = inhibition” value was -19.9%.
`Cc1ccc(C)c(-c2cc(C(=O)Nc3nccs3)c3ccccc3n2)c1`: the AC50 is 891 nM (active).
In the case of `C[C@@H]1CC[C@H]2C(=O)NC[C@@H](O)CN2[C@@H]1c1ccc(Br)cc1`, the activity, negative = inhibition was -9.06% [at 11.4 µM].
`CCCn1nc2cc(C(=O)NCc3ccccc3OC)ccc2c1OCC`: the “activity, negative = inhibition” value was -23.4%.
Consider `CCOC(=O)Cc1csc(NC(=O)c2sc3nc4ccc(CC)cc4cc3c2N)n1`, for which the “activity, negative = inhibition” value is -23.8%.
In the case of `Cc1noc(C)c1-c1ccc2ncnc(N(C)Cc3ccco3)c2c1`, the AC50 is 2510 nM (active).
Regarding `N#CCCn1c(=O)cnc2cnc(OCc3ccccc3)nc21`, the AC50 is 12600 nM (active).
In the case of `CC(C)NC(=O)N1CCC2(CC1)CCN(C(=O)c1cccn1C)CC2`, the “activity, negative = inhibition” value is 6.26%.
Consider `COc1ccc(/C=N\NC(=O)C2C(=O)NCC2c2ccccc2)cc1O` (configuration not stated), for which the “activity, negative = inhibition” value was -28.2%.
Same read-out and setting: the value for `O=C(O)Cc1cc(Cl)ccc1O` was -16.6% [at 11.4 µM].
As for `CC(C)=CCC/C(C)=C/CO/N=C1/C[C@@H](O)[C@@H](O)[C@@H]2[C@@H]3C(=O)N(Cc4ccccc4)C(=O)[C@H]3CC[C@H]12`, the activity, negative = inhibition was 3.92% [at 11.4 µM].
For `CC(=O)Nc1ccc(OCC(O)Cn2cnc3ccccc32)cc1` (configuration not stated), the “activity, negative = inhibition” value is -3.03%.
`COc1cccc(Nc2ncc3ncc(=O)n(C4CC4)c3n2)c1`: the AC50 is 631 nM (active).
Regarding `CC(=O)OC[C@H]1O[C@@H](ON=C(C)C)[C@H](OC(C)=O)[C@@H](OC(C)=O)[C@H]1OC(C)=O`, the activity, negative = inhibition is -5.84% [at 11.4 µM].
As for `O=c1ccc2c(OCCCCc3ccccc3)c3ccoc3cc2o1`, the AC50 is 501 nM (active).
For the molecule `C[C@@H](COc1ccc(/C=C\c2ccccc2)cc1)[N+](C)(C)C`, the “activity, negative = inhibition” value is -18.1%.
`O=C(CNC(=O)c1ccccn1)N/N=C/c1ccccc1`: the AC50 is 4470 nM (active).
Take `CC1(C)CC(=O)C(C(C#Cc2ccccc2)C2=C(O)CC(C)(C)CC2=O)=C(O)C1`: the “activity, negative = inhibition” value is -28.5%.
Regarding `O=c1c[n+](CCCC[n+]2cc(=O)o[nH]2)[nH]o1`, the activity, negative = inhibition was 2.3% [at 11.4 µM].
`CCN1CCCCC(=N/O)/C(=N/O)CCCC1`: the activity, negative = inhibition is -9.97% [at 11.4 µM].
Take `COC(=O)[C@@]1(Cc2ccccc2)[C@H]2c3cc(C(=O)N4CCCC4)n(Cc4ccc(C(F)(F)F)nc4)c3C[C@H]2CN1C(=O)c1ccccc1`: the “activity, negative = inhibition” value is -10.8%.
For `Cc1cc(C(=O)OCC(=O)NCCC(C)C)c2ccccc2n1`, the AC50 is 4470 nM (active).
Regarding `CCOc1cccc2cc(C(N)=O)c(=NCc3ccccc3)oc12`, the half-maximal activity concentration (AC50) was 2240 nM (active).
On to `COc1ccc(C(=O)N2CCC[C@@]3(CCN(Cc4cc(C(F)(F)F)cc(C(F)(F)F)c4)C3)C2)cc1`, for which the “activity, negative = inhibition” value is 2.06%.
Consider `N#C/C(=C\c1ccccc1)c1nc2ncccc2[nH]1`, for which the AC50 is 1260 nM (active).
The same measure, in the same setting: next, `CCOc1cc(C)c(S(=O)(=O)Nc2ccc3cn[nH]c3c2)cc1C`: 178 nM (active); `Fc1cccc(/C=N\N=C/c2cccc(F)c2)c1`: 200 nM (active).
The same measure, in the same setting: next, `O=C1[C@@H]2C=CC=CC2=NC(=S)N1CCN1CCC(=C(c2ccc(F)cc2)c2ccc(F)cc2)CC1`: “inactive”.
As for `CCCCCC(=O)Nc1cc2[nH]c(=O)cc(COC)c2cc1C`, the “activity, negative = inhibition” value is -12.2%.
`CCNc1ncc2ncc(=O)n(CCc3ccccc3)c2n1`: the AC50 is 1000 nM (active).
Same read-out and setting: the value for `COc1ccccc1NC(=O)c1nc[nH]c1C(=O)Nc1ccccc1OC` was 200 nM (active).
As to `Cc1ccc(NC(=O)C2(NC(=O)c3cccc(N4C(=O)CSC4c4ccccc4)c3)CCCCC2)cc1` (configuration not stated), the “activity, negative = inhibition” value is -7.8%.
For `CCCS(=O)(=O)N1CCCC(C(=O)NCCCN2CCN(c3ccc(F)cc3)CC2)C1` (configuration not stated), the “activity, negative = inhibition” value was -21.1%.
With `COC(=O)C1=C(CSc2nncn2C)NC(=O)NC1c1ccc(F)cc1` (configuration not stated), the “activity, negative = inhibition” value was -36.1%.
Take `COc1cccc(C(=O)n2c(SC)nc3cc4c(cc32)OCCO4)c1`: the concentration at half-maximal activity (AC50) was 5010 nM (active).
Regarding `CC1CCCC(NC(=O)C2CCN(S(=O)(=O)N3CCC4(CC3)OCCO4)CC2)C1C` (configuration not stated), the “activity, negative = inhibition” value is 0.237%.
In the case of `CC(C)C[C@H](NC(=O)[C@@H]1O[C@H]1C(=O)O)C(=O)NCCCCN=C(N)N`, the “activity, negative = inhibition” value was -9.37%.
On to `Cc1cccc(CNc2nc(-c3ccc4c(c3)OCO4)nc3ccccc23)c1`, for which the AC50 was 631 nM (active).
Turning to `COc1ccc(Oc2ncc3nc(-c4cn(C)c5ccccc45)c(=O)n(C4CC4)c3n2)cc1`, the AC50 is 12600 nM (active).
As for `COc1ccccc1-c1ccc2ncnc(NCCNC(C)=O)c2c1`, the AC50 was 5010 nM (active).
As to `COc1ccc(-c2nc(NC(=O)c3ccccc3)sc2-c2ccc([N+](=O)[O-])cc2)cc1`, the “activity, negative = inhibition” value is -4.3%.
In the case of `O=c1c(-c2cc(F)cc(F)c2)nc2cnc(N3CCNCC3)nc2n1C1CC1`, the AC50 was 3160 nM (active).
In the case of `CCn1c2ccccc2c2cnc(N=CN(C)C)c(C#N)c21`, the AC50 is 1410 nM (active).
Take `O=C(NCCCc1ccccc1)c1cccs1`: the AC50 is 11200 nM (active).
`CC(=O)Nc1ccc2c(c1)OCCOCCOc1cc(NC(C)=O)ccc1OCCOCCOCCO2`: the “activity, negative = inhibition” value was -0.0222%.
`CCN(CC)CCNc1ccc(CO)c2sc3ccccc3c(=O)c12`: the AC50 is 126 nM (active).
As to `COc1ccc(Cl)cc1N=Nc1ncc[nH]1`, the AC50 is 631 nM (active).
Consider `CCCCc1cc(=O)oc2cc(OCC(=O)N(CC)CC)ccc12`, for which the AC50 is 12600 nM (active).
For the molecule `CC(=O)NCCNc1ncnc2ccc(-c3ccccc3C(F)(F)F)cc12`, the AC50 is 10000 nM (active).
In the case of `Cc1ccc(C(=O)c2cn[nH]c2-c2cc(Cl)ccc2O)cc1`, the AC50 is 14100 nM (active).
`COC(=O)N1CCC2(CCN(Cc3ccccc3OC)CC2)CC1`: the “activity, negative = inhibition” value was 2.41%.
On the same count and under the same terms, next, `CCc1cc(C(c2ccccc2OC)N2CCOCC2)c(NC(=O)c2ccccc2)s1` (configuration not stated): -23.9%; `CC(Oc1ccc(-c2ccccc2)c(F)c1)c1ccn(S(=O)(=O)c2ccc(Cl)cc2)n1` (configuration not stated): -15.3%.
For `O=c1c(-c2ccc(F)cc2)nc2cnc(N3CCNCC3)nc2n1Cc1ccc(F)cc1`, the AC50 was 15800 nM (active).
`Clc1ccc(CCNc2nc3ccccc3s2)cc1`: the AC50 is 11200 nM (active).
With `CS(=O)(=O)N1CCC[C@@]2(CCN(c3ccncc3)C2)C1`, the “activity, negative = inhibition” value was -0.751%.
`CC(=O)c1ccc(OC(=O)C2c3ccccc3Oc3ccccc32)cc1`: the AC50 is 4470 nM (active).
With `Cc1ccc(C(=O)NC(=S)Nc2cc(-c3nc4ccccc4s3)ccc2C)cc1`, the “activity, negative = inhibition” value was -18.7%.
On the same count and under the same terms, next, `Cc1ccc(C(=O)NCCCN2CCOCC2)cc1N1CCCC1=O`: -2.59%.
